According to PubChem BioAssay AID628 (Vanderbilt High Throughput Screening Facility, 2007):
About 2,200 (3.4%) of roughly 64,000 compounds were called active. For the sample, actives were picked, then their nearest neighbours and some compounds at random. Values without a mark were called inactive.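 How the source made its calls: active means calcium fluorescence response, raw or row-and-column corrected B-score, differing from the plate sample mean either way at a set confidence level, mostly lower; inactive means the rest.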

Target: Muscarinic acetylcholine receptor M1 (Rattus norvegicus) (UniProt P08482)
Sequence (P08482 whole entry, looked up): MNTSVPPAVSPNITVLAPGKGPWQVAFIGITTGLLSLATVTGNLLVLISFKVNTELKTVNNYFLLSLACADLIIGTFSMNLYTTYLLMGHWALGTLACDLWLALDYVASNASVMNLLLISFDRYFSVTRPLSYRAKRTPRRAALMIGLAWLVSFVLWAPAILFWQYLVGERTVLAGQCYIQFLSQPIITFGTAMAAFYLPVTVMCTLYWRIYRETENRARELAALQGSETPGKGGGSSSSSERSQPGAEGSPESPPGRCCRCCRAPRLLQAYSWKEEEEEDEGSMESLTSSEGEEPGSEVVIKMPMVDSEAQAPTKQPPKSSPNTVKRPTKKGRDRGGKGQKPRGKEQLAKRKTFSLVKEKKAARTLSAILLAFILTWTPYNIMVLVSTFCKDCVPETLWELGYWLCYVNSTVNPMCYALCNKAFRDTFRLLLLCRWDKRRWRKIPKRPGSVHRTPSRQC
Assay: blocks the rat M1 muscarinic receptor response to acetylcholine (AID 628)
Details: CHO-M1 cells, Fluo-4 calcium, ACh EC80 antagonist mode; at 10 µM; hits give low values

With `CC[N+]1(C)CCCC(OC(=O)C(O)(c2ccccc2)c2ccccc2)C1` (stereo not given) the B-score was -11.4 (active).
With `CCOC(=O)C1SC2(C(F)(F)C(F)F)CC1(O)c1c(c(OC)c3occc3c1OC)O2` (stereo not given) the B-score was -2.3 (active).
For `COc1ccc(CN2CCN(c3ccccc3F)CC2)c(OC)c1`, the B-score was -2.11 (active).
For `COc1ccc(C2NCc3ccc4c(c3-n3cccc32)OCO4)cc1OC` (stereo not given), the B-score was -4.39 (active).
For `Fc1ccc(N2CCN(Cc3ccc4c(c3)OCO4)CC2)cc1`, the B-score was -2.36 (active).

In order of falling B-score:
1. COc1ccccc1N=C1SCCCN1C  0.926
2. CCOC(=O)c1c(N)n(Cc2ccccc2)c2nc3ccccc3nc12  0.91
3. CCN(CC)P(=O)(Oc1cccc(C)c1)N(CC)CC  0.467
4. C[N+]12CN3CN(CN(C3)C1)C2  0.464
5. COc1ccccc1CN1CCN(C(=O)Cc2ccccc2)CC1  0.441
6. CC(C)c1ccc(O)c(CN2CCN(c3ccccc3)CC2)c1  0.336
7. CCOC(=O)CC1=C(C(=O)OCC)C2(C(=O)N1)C(C(=O)OC)=C(N)Oc1ccccc12 (stereo not given)  0.186
8. CC(=NCc1ccc2c(c1)OCO2)c1c(O)[nH]c(=O)[nH]c1=O  0.0855
9. CCOC(=O)c1c(C)c(C(=O)N2CCC3(CC2)OCCO3)c(C)n1CC  0.059
10. Cc1nc2nc(C)c(CCC(=O)N3CCC4(CC3)OCCO4)c(C)n2n1  0.0167
11. CNP1(NC)=Nc2nn(-c3ccccc3)c(N)c2C(c2ccccc2)=N1  0.00862
12. CCC/C(=N\O)c1c[nH]c2ccccc12  -0.0862
13. CSC1=NP(=S)(SC)N(C)c2nc3n(c21)CCC3 (stereo not given)  -0.101
14. O=c1c2ccccc2nc(-c2ccco2)n1-c1ccc(Br)cn1  -0.192
15. COc1ccc(C(=O)CC2C(=O)N(C)C(=O)N(C)C2=O)cc1  -0.22
16. CC12CN3CC(C)(CN(C1)C3c1cccs1)C2 (stereo not given)  -0.259
17. CCc1nc2ccccc2c(=O)n1-c1cccc(OC)c1  -0.313
18. O=C1NC(=O)C(C/C=C/c2ccccc2)C(=O)N1  -0.333
19. c1ccc(C2NCc3ccccc3-n3cccc32)cc1 (stereo not given)  -0.457
20. Cc1ccc(C)c(NC2=NCCCS2)c1  -1.64
